Source: PubChem BioAssay AID1159580 (chemical genetic matrix, 2015)
Values joined by “and” are separate entries in the source; they are usually repeats but may differ in a detail not shown here. Identical values can stand only once. Hit rate of the full screen: of about 5,500 compounds, about 2,000 (36%) were called active. Inconclusive results (about 18%) are left out. Cut-off read from the data, not from the text of the source: active = normalized growth mostly below about 0.91 (no sharp cut-off); inconclusive = no clear call, values can overlap the other calls; inactive = mostly above about 0.92. The list shows a part of the results.

Experiment: chemical genetic growth profiling, strain panel (AID 1159580);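 note: tested at 20 µM; growth read once vehicle control cultures reached saturation at 30 °C; 1 = growth at the plate median or of vehicle wells; lower values mean less growth of the strain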
Settings: growth OD

Measured: normalized growth

CN(C)C(=O)Oc1cccc([N+](C)(C)C)c1
inactive: S. cerevisiae deletion strains, locus YJR075W, strain HOC1, stronger effect = lower value 1.02 | S. cerevisiae deletion strains, locus YKL009W, strain mrt4, stronger effect = lower value 0.969 | S. cerevisiae deletion strains, locus YKL068W, stronger effect = lower value 0.988 | S. cerevisiae deletion strains, locus YKL085W, strain MDH1 (second series), stronger effect = lower value 0.985 | S. cerevisiae deletion strains, locus YKL085W, strain MDH1, stronger effect = lower value 0.985 | S. cerevisiae deletion strains, locus YKL160W, strain elf1, stronger effect = lower value 0.996 | S. cerevisiae deletion strains, locus YKL190W, strain CNB1, stronger effect = lower value 1 | S. cerevisiae deletion strains, locus YKR001C, strain vps1, stronger effect = lower value 0.983 | S. cerevisiae deletion strains, locus YKR026C, strain gcn3, stronger effect = lower value 0.984 | S. cerevisiae deletion strains, locus YKR091W, strain srl3, stronger effect = lower value 0.995 | S. cerevisiae deletion strains, locus YLL001W, strain dnm1, stronger effect = lower value 0.988 | S. cerevisiae deletion strains, locus YLL026W, stronger effect = lower value 1 | S. cerevisiae deletion strains, locus YLL041C, strain sdh2, stronger effect = lower value 1.01 | S. cerevisiae deletion strains, locus YLR027C, strain aat2, stronger effect = lower value 0.984 | S. cerevisiae deletion strains, locus YLR039C, strain RIC1, stronger effect = lower value 0.985 | S. cerevisiae deletion strains, locus YLR058C, strain SHM2, stronger effect = lower value 0.996 | S. cerevisiae deletion strains, locus YLR102C, strain apc9, stronger effect = lower value 0.995 | S. cerevisiae deletion strains, locus YLR113W, strain HOG1, stronger effect = lower value 0.989 | S. cerevisiae deletion strains, locus YLR221C, strain rsa3, stronger effect = lower value 0.99 | S. cerevisiae deletion strains, locus YLR258W, strain gsy2, stronger effect = lower value 1 | S. cerevisiae deletion strains, locus YLR262C, strain YPT6 (second series), stronger effect = lower value 1 | S. cerevisiae deletion strains, locus YLR262C, strain YPT6, stronger effect = lower value 1.02 | S. cerevisiae deletion strains, locus YLR268W, strain sec22, stronger effect = lower value 0.956 | S. cerevisiae deletion strains, locus YLR320W, strain mms22, stronger effect = lower value 0.996 | S. cerevisiae deletion strains, locus YLR330W, strain CHS5, stronger effect = lower value 0.982 | S. cerevisiae deletion strains, locus YLR342W, strain FKS1 (second series), stronger effect = lower value 0.998 | S. cerevisiae deletion strains, locus YLR342W, strain FKS1, stronger effect = lower value 1.01 | S. cerevisiae deletion strains, locus YLR357W, strain rsc2, stronger effect = lower value 0.964 | S. cerevisiae deletion strains, locus YLR370C, strain arc18, stronger effect = lower value 1 | S. cerevisiae deletion strains, locus YLR371W, strain rom2, stronger effect = lower value 0.983 | S. cerevisiae deletion strains, locus YLR384C, strain iki3, stronger effect = lower value 1 | S. cerevisiae deletion strains, locus YLR418C, strain cdc73, stronger effect = lower value 0.972 | S. cerevisiae deletion strains, locus YML016C, strain PPZ1, stronger effect = lower value 0.987 | S. cerevisiae deletion strains, locus YML032C, strain rad52, stronger effect = lower value 0.982 | S. cerevisiae deletion strains, locus YML120C, strain ndi1, stronger effect = lower value 0.999 | S. cerevisiae deletion strains, locus YML124C, strain tub3, stronger effect = lower value 0.984 | S. cerevisiae deletion strains, locus YMR058W, strain fet3, stronger effect = lower value 1.01 | S. cerevisiae deletion strains, locus YMR078C, strain ctf18, stronger effect = lower value 0.984 | S. cerevisiae deletion strains, locus YMR125W, strain sto1, stronger effect = lower value 0.976 | S. cerevisiae deletion strains, locus YMR129W, stronger effect = lower value 0.997 | S. cerevisiae deletion strains, locus YMR205C, strain PFK2, stronger effect = lower value 0.994 | S. cerevisiae deletion strains, locus YMR223W, strain ubp8, stronger effect = lower value 0.995 | S. cerevisiae deletion strains, locus YMR231W, strain pep5, stronger effect = lower value 0.999 | S. cerevisiae deletion strains, locus YMR263W, strain SAP30, stronger effect = lower value 0.996 and 1.01 | S. cerevisiae deletion strains, locus YMR307W, strain GAS1, stronger effect = lower value 0.984 and 1.02 | S. cerevisiae deletion strains, locus YNL067W, strain RPL9B, stronger effect = lower value 1.01 | S. cerevisiae deletion strains, locus YNL071W, strain lat1, stronger effect = lower value 1.01 | S. cerevisiae deletion strains, locus YNL153C, strain GIM3, stronger effect = lower value 1.01 | S. cerevisiae deletion strains, locus YNL175C, strain NOP13, stronger effect = lower value 1.01 | S. cerevisiae deletion strains, locus YNL183C, strain NPR1, stronger effect = lower value 0.953 | S. cerevisiae deletion strains, locus YNL197C, strain WHI3, stronger effect = lower value 1.02 | S. cerevisiae deletion strains, locus YNL209W, strain ssb2, stronger effect = lower value 0.994 | S. cerevisiae deletion strains, locus YNL224C, strain SQS1, stronger effect = lower value 1 | S. cerevisiae deletion strains, locus YNL233W, strain BNI4, stronger effect = lower value 0.988 | S. cerevisiae deletion strains, locus YNL248C, strain rpa49, stronger effect = lower value 0.99 | S. cerevisiae deletion strains, locus YNL250W, strain rad50, stronger effect = lower value 0.978 | S. cerevisiae deletion strains, locus YNL271C, strain bni1, stronger effect = lower value 0.983 | S. cerevisiae deletion strains, locus YNL298W, strain CLA4, stronger effect = lower value 0.979 | S. cerevisiae deletion strains, locus YNL307C, strain MCK1, stronger effect = lower value 0.982 | S. cerevisiae deletion strains, locus YNL322C, strain KRE1 (second series), stronger effect = lower value 0.989 | S. cerevisiae deletion strains, locus YNR049C, strain mso1, stronger effect = lower value 0.98 | S. cerevisiae deletion strains, locus YNR052C, strain pop2, stronger effect = lower value 0.982 | S. cerevisiae deletion strains, locus YOL006C, strain TOP1, stronger effect = lower value 1.03 | S. cerevisiae deletion strains, locus YOL012C, strain htz1 1.09 | S. cerevisiae deletion strains, locus YOL147C, strain pex11, stronger effect = lower value 0.985 | S. cerevisiae deletion strains, locus YOR001W, strain rrp6, stronger effect = lower value 0.989 | S. cerevisiae deletion strains, locus YOR061W, strain CKA2, stronger effect = lower value 0.987 | S. cerevisiae deletion strains, locus YOR069W, strain VPS5, stronger effect = lower value 0.986 | S. cerevisiae deletion strains, locus YOR070C, strain gyp1, stronger effect = lower value 1 | S. cerevisiae deletion strains, locus YOR080W, strain dia2, stronger effect = lower value 0.996 | S. cerevisiae deletion strains, locus YOR083W, strain WHI5 (second series), stronger effect = lower value 1.01 | S. cerevisiae deletion strains, locus YOR083W, strain WHI5, stronger effect = lower value 0.998 | S. cerevisiae deletion strains, locus YOR106W, strain vam3, stronger effect = lower value 0.998 | S. cerevisiae deletion strains, locus YOR136W, strain idh2, stronger effect = lower value 0.992 | S. cerevisiae deletion strains, locus YOR144C, strain elg1, stronger effect = lower value 0.994 | S. cerevisiae deletion strains, locus YOR184W, strain ser1, stronger effect = lower value 0.99 | S. cerevisiae deletion strains, locus YOR231W, strain MKK1, stronger effect = lower value 1.02 | S. cerevisiae deletion strains, locus YOR265W, strain rbl2, stronger effect = lower value 0.996 | S. cerevisiae deletion strains, locus YOR270C, strain vph1, stronger effect = lower value 1.03 | S. cerevisiae deletion strains, locus YOR290C, strain snf2, stronger effect = lower value 1.01 | S. cerevisiae deletion strains, locus YOR316C, strain cot1, stronger effect = lower value 0.994 | S. cerevisiae deletion strains, locus YPL051W, strain arl3, stronger effect = lower value 1 | S. cerevisiae deletion strains, locus YPL055C, strain LGE1, stronger effect = lower value 1.02 | S. cerevisiae deletion strains, locus YPL078C, strain atp4, stronger effect = lower value 0.994 | S. cerevisiae deletion strains, locus YPL106C, strain sse1, stronger effect = lower value 0.973 | S. cerevisiae deletion strains, locus YPL240C, strain hsp82, stronger effect = lower value 1 | S. cerevisiae deletion strains, locus YPL241C, strain CIN2, stronger effect = lower value 1 | S. cerevisiae deletion strains, locus YPL256C, strain CLN2, stronger effect = lower value 0.986 | S. cerevisiae deletion strains, locus YPR119W, strain clb2, stronger effect = lower value 0.995 | S. cerevisiae deletion strains, locus YPR141C, strain kar3, stronger effect = lower value 0.978 | S. cerevisiae deletion strains, locus YPR163C, strain tif3, stronger effect = lower value 0.984 | S. cerevisiae deletion strains, locus YPR167C, strain met16, stronger effect = lower value 0.984 | S. cerevisiae deletion strains, strain wtn01, stronger effect = lower value 0.964 | S. cerevisiae strains, strain wild type, stronger effect = lower value 1.01
